Experimental findings from PubChem BioAssay (EPA / NIEHS) are described below.

Structures are written as SMILES. Calls of active or inactive are those of the source. Rule for the calls: active = hit-call score of the fitted dose curve at least 0.9, where 1 is the maximum; inactive = score below 0.9.

Common to all, as to settings: mRNA level, 48 h; actives raise or lower the signal
Read-out in experiment [1]: Bcl-2 (BAD) gene, BAD (gene 572)
Put plainly: LTEA_HepaRG_BAD: Life Technologies and Expression Analysis (LTEA) Assay for Bcl-2 (BAD) gene using HepaRG (AID 2283469). The method in brief: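 HepaRG, 48 h exposure, 8-pt half-log curve from 100 uM in 0.5% DMSO, duplicates. Readout: TaqMan qRT-PCR for BAD mRNA, housekeeping-normalised (ACTB/GAPDH/POLR2A); gain or loss fitted against DMSO baseline.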

Read-out in experiment [2]: Bcl-2 (BAX) gene, BAX (gene 581)
Put plainly: LTEA_HepaRG_BAX: Life Technologies and Expression Analysis (LTEA) Assay for Bcl-2 (BAX) gene using HepaRG (AID 2283470). In outline:
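qRT-PCR read-out of BAX mRNA, normalized to three housekeeping genes, after 48 h chemical exposure of human HepaRG cells in serum-free induction medium; eight-point half-log series, top 100 uM, 0.5% DMSO vehicle; bidirectional fit versus DMSO.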

Read-out in experiment [3]: adenosine kinase (ADK) gene, ADK (gene 132)
Put plainly: LTEA_HepaRG_ADK: Life Technologies and Expression Analysis (LTEA) Assay for adenosine kinase (ADK) gene using HepaRG (AID 2283471). The method in brief:
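ADK expression quantified by qRT-PCR, normalised to three housekeeping genes, after 48 h exposure of HepaRG cells to eight concentrations (top 100 uM, half-log steps, duplicate, 0.5% DMSO). Up- or down-regulation fitted relative to vehicle.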

Read-out in experiment [4]: Alpha-fetoprotein (AFP) gene, AFP (gene 174)
The experiment in a line: LTEA_HepaRG_AFP: Life Technologies and Expression Analysis (LTEA) Assay for Alpha-fetoprotein (AFP) gene using HepaRG (AID 2283472). The method in brief: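 qRT-PCR (Fluidigm TaqMan) readout of AFP transcript, normalized to three housekeeping genes, fitted bidirectionally against 0.5% DMSO baseline. HepaRG cells received chemicals for 48 h in serum-free induction medium, top concentration 100 uM, half-log steps.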

Read-out in experiment [5]: BCL2L11 (gene 10018)
Put plainly: LTEA_HepaRG_BCL2L11: Life Technologies and Expression Analysis (LTEA) Assay for Bcl-2 (BCL2L11) gene using HepaRG (AID 2283473). In outline: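 BCL2L11 transcript levels are measured by Fluidigm qRT-PCR, normalized to three housekeeping genes. HepaRG cultures were plated 48 h, then treated 48 h with test chemical (top 100 uM, half-log, 0.5% DMSO vehicle); curves were fitted bidirectionally against DMSO.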

Read-out in experiment [6]: Apolipoprotein A-V (APOA5) gene, APOA5 (gene 116519)
The experiment in a line: LTEA_HepaRG_APOA5: Life Technologies and Expression Analysis (LTEA) Assay for Apolipoprotein A-V (APOA5) gene using HepaRG (AID 2283474). The method in brief:
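APOA5 transcript levels were quantified by qRT-PCR, normalized to three housekeeping genes, after 48 h chemical treatment of HepaRG cells (8 points, 100 uM maximum, half-log steps, 0.5% DMSO). Curves fitted in both directions against vehicle.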

Read-out in experiment [7]: Apoptosis regulator Bcl-2 (Homo sapiens) (UniProt P10415)
Put plainly: LTEA_HepaRG_BCL2: Life Technologies and Expression Analysis (LTEA) Assay for Bcl-2 gene using HepaRG (AID 2283475). The method in brief: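 qRT-PCR read-out (Fluidigm TaqMan) of BCL2 transcript, normalised to three housekeeping genes, after 48 h chemical exposure of HepaRG cells; 8-point half-log series, top 100 uM, 0.5% DMSO vehicle. Gain or loss of signal fitted relative to DMSO baseline.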

Read-out in experiment [8]: Bcl-2 (BID) gene, BID (gene 637)
Put plainly: LTEA_HepaRG_BID: Life Technologies and Expression Analysis (LTEA) Assay for Bcl-2 (BID) gene using HepaRG (AID 2283476). The method in brief: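 HepaRG, 48 h exposure, 8-pt half-log series, top 100 uM, 0.5% DMSO vehicle, duplicates. Readout: BID mRNA by TaqMan qRT-PCR; housekeeping-normalized; bidirectional curve fit vs DMSO baseline.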

Read-out in experiment [9]: Caspase-3 (Homo sapiens) (UniProt P42574)
The experiment in a line: LTEA_HepaRG_CASP3: Life Technologies and Expression Analysis (LTEA) Assay for cysteine-aspartic acid protease (CASP3) using HepaRG (AID 2283477). In outline:
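Expression of CASP3 was quantified by TaqMan qRT-PCR against three housekeeping genes (ACTB, GAPDH, POLR2A), bidirectionally versus 0.5% DMSO. HepaRG cultures received compounds in duplicate, top 100 uM with half-log steps, for 48 h in serum-free induction medium.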

Read-out in experiment [10]: Cytochrome P450 (CYP24A1), CYP24A1 (gene 1591)
The experiment in a line: LTEA_HepaRG_CYP24A1: Life Technologies and Expression Analysis (LTEA) Assay for Cytochrome P450 (CYP24A1) using HepaRG (AID 2283478). In outline: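 mRNA of CYP24A1 quantified by TaqMan qRT-PCR (ACTB/GAPDH/POLR2A normalization) after 48 h chemical exposure of HepaRG cells, top concentration 100 uM, half-log steps, 0.5% DMSO vehicle, duplicates. Curves fitted bidirectionally against DMSO baseline.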

Read-out in experiment [11]: Cytochrome P450 (CYP1A2), CYP1A2 (gene 1544)
Put plainly: LTEA_HepaRG_CYP1A2: Life Technologies and Expression Analysis (LTEA) Assay for Cytochrome P450 (CYP1A2) using HepaRG (AID 2283479). In outline: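 CYP1A2 transcript measured by TaqMan qRT-PCR against three housekeeping genes after 48-hour chemical exposure of HepaRG cells. Eight-point half-log series topping at 100 uM in 0.5% DMSO, duplicates; gain or loss fitted relative to vehicle.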

Read-out in experiment [12]: Cytochrome P450 (CYP2B6), CYP2B6 (gene 1555)
The experiment in a line: LTEA_HepaRG_CYP2B6: Life Technologies and Expression Analysis (LTEA) Assay for Cytochrome P450 (CYP2B6) using HepaRG (AID 2283481). In outline: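 CYP2B6 transcript level quantified by qRT-PCR against three housekeeping genes, fitted bidirectionally relative to DMSO. HepaRG cultures received chemicals for 48 h, 8-point half-log series from 100 uM in 0.5% DMSO, duplicate wells, serum-free induction medium.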

Read-out in experiment [13]: Cytochrome P450 2C19 (Homo sapiens) (UniProt P33261)
Put plainly: LTEA_HepaRG_CYP2C19: Life Technologies and Expression Analysis (LTEA) Assay for CYP2C19 using HepaRG (AID 2283482). The method in brief:
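CYP2C19 transcript levels by qRT-PCR, normalized to three housekeeping genes, in HepaRG cells after 48 h chemical exposure. Eight-point half-log series topping at 100 uM, 0.5% DMSO vehicle. Increases and decreases both fitted against DMSO.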

Read-out in experiment [14]: CYP2C8 (gene 1558)
The experiment in a line: LTEA_HepaRG_CYP2C8: Life Technologies and Expression Analysis (LTEA) Assay for CYP2C8 using HepaRG (AID 2283483). In outline:
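HepaRG (human liver line), 48 h chemical exposure, 8-pt half-log series from 100 uM, 0.5% DMSO vehicle. Readout: CYP2C8 transcript by qRT-PCR, housekeeping-normalized. Bidirectional fit vs DMSO baseline.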

Read-out in experiment [15]: CYP2C9 (gene 1559)
The experiment in a line: LTEA_HepaRG_CYP2C9: Life Technologies and Expression Analysis (LTEA) Assay for CYP2C9 using HepaRG (AID 2283484). In outline:
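HepaRG, 48 h dosing, 8-pt half-log series, top 100 uM, 0.5% DMSO vehicle. Read-out: CYP2C9 transcript by TaqMan qRT-PCR, housekeeping-normalized (ACTB/GAPDH/POLR2A). Gain or loss fitted vs DMSO baseline.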

Read-out in experiment [16]: CYP2E1 (gene 1571)
Put plainly: LTEA_HepaRG_CYP2E1: Life Technologies and Expression Analysis (LTEA) Assay for CYP2E1 using HepaRG (AID 2283485). The method in brief:
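CYP2E1 transcript was measured by TaqMan qRT-PCR in human HepaRG cultures after 48 h chemical exposure (top 100 uM, half-log steps, 0.5% DMSO vehicle). Housekeeping-gene normalization; gain or loss fitted relative to DMSO baseline.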

Read-out in experiment [17]: CYP4A11 (gene 1579)
Put plainly: LTEA_HepaRG_CYP4A11: Life Technologies and Expression Analysis (LTEA) Assay for CYP4A11 using HepaRG (AID 2283486). The method in brief:
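Readout is CYP4A11 transcript level by qRT-PCR, normalized to three housekeeping genes and fitted bidirectionally against 0.5% DMSO. Human HepaRG cells were treated 48 h, in duplicate, with an 8-point half-log series topping at 100 uM.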

Read-out in experiment [18]: Cytochrome P450 3A4 (Homo sapiens) (UniProt P08684)
Put plainly: LTEA_HepaRG_CYP3A4: Life Technologies and Expression Analysis (LTEA) Assay for CYP3A4 using HepaRG (AID 2283487). The method in brief: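 Differentiated HepaRG cells, plated 48 h, then dosed 48 h in serum-free induction medium with 0.5% DMSO, 8 half-log concentrations up to 100 uM, duplicate. CYP3A4 mRNA by qRT-PCR, normalized to ACTB/GAPDH/POLR2A; bidirectional fit versus DMSO.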

Read-out in experiment [19]: DNA damage-inducible transcript 3 (DDIT3), DDIT3 (gene 1649)
Put plainly: LTEA_HepaRG_DDIT3: Life Technologies and Expression Analysis (LTEA) Assay for DNA damage-inducible transcript 3 (DDIT3) using HepaRG (AID 2283488). The method in brief:
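qRT-PCR readout (Fluidigm TaqMan), housekeeping-normalized to ACTB, GAPDH, POLR2A. HepaRG cells, 48 h exposure, 8-point half-log series from 100 uM in 0.5% DMSO, duplicates. Gain or loss of signal fitted against DMSO baseline.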

Read-out in experiment [20]: cysteine-aspartic acid protease (CASP8), CASP8 (gene 841)
The experiment in a line: LTEA_HepaRG_CASP8: Life Technologies and Expression Analysis (LTEA) Assay for cysteine-aspartic acid protease (CASP8) using HepaRG (AID 2283480). In outline:
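qRT-PCR readout of CASP8 mRNA, normalized to three housekeeping genes, after 48 h chemical exposure of HepaRG cells; 8-point half-log series, top 100 uM, 0.5% DMSO vehicle. Bidirectional curve fitting against DMSO baseline.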

In general, AC50 refers to the concentration at which the activity in the assay is half-maximal.

Caspase-3 (Homo sapiens), sequence (P42574 whole entry, looked up): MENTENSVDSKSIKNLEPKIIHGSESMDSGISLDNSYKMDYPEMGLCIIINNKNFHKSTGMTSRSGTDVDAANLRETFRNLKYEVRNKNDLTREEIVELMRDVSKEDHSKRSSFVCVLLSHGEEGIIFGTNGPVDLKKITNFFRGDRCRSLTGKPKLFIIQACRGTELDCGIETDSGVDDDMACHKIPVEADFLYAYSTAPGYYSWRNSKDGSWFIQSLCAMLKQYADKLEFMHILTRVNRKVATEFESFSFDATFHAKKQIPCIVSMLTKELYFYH
Cytochrome P450 2C19 (Homo sapiens), sequence (P33261 whole entry, looked up): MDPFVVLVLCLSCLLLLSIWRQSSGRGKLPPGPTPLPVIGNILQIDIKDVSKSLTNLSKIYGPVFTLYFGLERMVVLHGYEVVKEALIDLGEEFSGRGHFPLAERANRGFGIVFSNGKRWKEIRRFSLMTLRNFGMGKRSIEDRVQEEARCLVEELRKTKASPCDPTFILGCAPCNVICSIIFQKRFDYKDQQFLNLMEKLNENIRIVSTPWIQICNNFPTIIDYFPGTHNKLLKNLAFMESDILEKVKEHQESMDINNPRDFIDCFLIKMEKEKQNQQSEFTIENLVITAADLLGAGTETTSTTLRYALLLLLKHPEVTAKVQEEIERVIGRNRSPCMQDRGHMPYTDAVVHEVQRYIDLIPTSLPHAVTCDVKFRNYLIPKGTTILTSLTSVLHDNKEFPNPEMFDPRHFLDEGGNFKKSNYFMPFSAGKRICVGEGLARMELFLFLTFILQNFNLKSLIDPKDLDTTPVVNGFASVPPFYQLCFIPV
Apoptosis regulator Bcl-2 (Homo sapiens), sequence (P10415 whole entry, looked up): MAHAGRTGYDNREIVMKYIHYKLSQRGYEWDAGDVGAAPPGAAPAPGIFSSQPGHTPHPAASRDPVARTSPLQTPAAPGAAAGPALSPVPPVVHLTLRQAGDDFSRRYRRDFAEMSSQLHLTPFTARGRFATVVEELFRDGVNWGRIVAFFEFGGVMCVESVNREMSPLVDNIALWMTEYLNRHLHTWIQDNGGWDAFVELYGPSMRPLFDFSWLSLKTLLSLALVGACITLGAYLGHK
Cytochrome P450 3A4 (Homo sapiens), sequence (P08684 whole entry, looked up): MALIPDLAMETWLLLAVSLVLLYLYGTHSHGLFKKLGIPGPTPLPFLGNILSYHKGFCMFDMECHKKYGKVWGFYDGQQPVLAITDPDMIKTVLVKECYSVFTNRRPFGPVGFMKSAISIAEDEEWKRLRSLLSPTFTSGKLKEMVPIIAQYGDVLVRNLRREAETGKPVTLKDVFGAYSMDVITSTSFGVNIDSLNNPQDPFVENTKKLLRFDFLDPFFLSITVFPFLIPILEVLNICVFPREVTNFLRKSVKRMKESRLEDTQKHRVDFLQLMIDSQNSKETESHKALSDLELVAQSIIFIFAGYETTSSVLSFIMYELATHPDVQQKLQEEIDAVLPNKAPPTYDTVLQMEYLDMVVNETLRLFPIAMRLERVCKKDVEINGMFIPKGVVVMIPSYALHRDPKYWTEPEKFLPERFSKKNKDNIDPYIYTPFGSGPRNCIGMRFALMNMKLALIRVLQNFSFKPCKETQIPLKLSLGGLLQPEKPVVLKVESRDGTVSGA

On to `COc1cc(-c2nc(NC(=O)c3cc4cc(C)cc(C)c4n3CC(=O)O)sc2CCC2CCCCC2)c(OC)cc1Cl`, for which the outcome in [1], in experiment [2], in experiment [6] and in [10] was inactive. Besides, the AC50 in experiment [3] is 15.6 µM (active); in [4], 6.7 µM (active); in experiment [5], 60.6 µM (active); in experiment [7], 20.1 µM (active); in experiment [8] it was 5.4 µM (active); in [9], 11 µM (active). Further, the AC50 is 4.88 µM (active) in experiment [11]; 5.76 µM (active) in experiment [12]; 7.57 µM (active) in experiment [13]; 6.7 µM (active) in experiment [14]; 6.47 µM (active) in experiment [15]; 7.86 µM (active) in experiment [16]. Besides, the AC50 in experiment [17] was 8.34 µM (active); in [18], 7.45 µM (active); in experiment [19], 10.9 µM (active).

In the case of `CCCCCCOCCO`, the result in [1], in experiment [2], in [3], in experiment [4], in experiment [5] and in experiment [6] was inactive. For the same compound, the call in experiment [7], in experiment [8], in experiment [9], in [10], in [11] and in experiment [20] was inactive. The call in experiment [13], in experiment [14], in [16], in experiment [17], in experiment [18] and in experiment [19] was inactive.

As for `O=c1[nH]cc(F)c(=O)[nH]1`, the call in experiment [1], in experiment [2], in [3], in [4], in [5] and in experiment [7] was inactive. The call in experiment [8], in experiment [9], in [10], in [20], in experiment [13] and in experiment [14] was inactive. In addition, the outcome in experiment [18] and in experiment [19] was inactive. For the same compound, the AC50 is 70.9 µM (active) in experiment [6], 51 µM (active) in experiment [11], 51 µM (active) in experiment [16] and 51 µM (active) in experiment [17].
